Results taken from PubChem BioAssay (Tox21).
Records with an inconclusive call do not appear. Where a call stands in place of a potency, no number is given. The source made the active and inactive calls. Calls follow the shape of the dose curve; as a rule, active = well fitted cell-killing curve with a large enough effect in the repeat runs; inconclusive = weak or mixed curves, or effect the other way; inactive = flat fitted curve, though single readings scatter.

Assay: Human pregnane X receptor (PXR) small molecule agonists, qHTS cell viability counter screen (AID 1346977); also: nearly all actives have a fitted effect of over 50% in size
Conditions: PXR-Luc HepG2 viability, CellTiter-Fluor, 24 h; series mostly up to 92.4 µM
From the text: U.S. Tox21 Program National Center for Advancing Translational Sciences [NCATS] NIH Chemical Genomics Center [NCGC] U.S. Environmental Protection Agency [EPA] National Institutes of Environmental Health Sciences [NIEHS] National Toxicology Program [NTP] U.S. Food and Drug Administration [FDA] Tox21 Assay Overview: The human pregnane X receptor (hPXR) regulates the expression of several drug metabolizing enzymes and induction of these proteins is a major mechanism for developing drug resistance in cancer. One such key enzyme catalyzing the drug metabolism is cytochrome P450 3A4 (CYP3A4). Changes in CYP3A4 expression affect drug metabolism, thereby reducing the therapeutic efficacy and altering toxicological response to a drug and which finally causes adverse drug interaction. To screen Tox21 libraries for compounds that activate hPXR-mediated CYP3A4 gene expression, PXR-Luc HepG2 cells were used. Also cytotoxicity of the compounds was tested in parallel by measuring the cell viability using CellTiter-Fluor assay system in the same wells.
Tox21 Assay Protocol Summary: PXR-Luc HepG2 cells were dispensed at 2,000 per well in 5uL of assay medium containing 5% charcoal-stripped FBS into white solid bottom 1536-well plates (Corning Life Sciences, Corning, NY) using a Multidrop Combi (Thermo Scientific, Waltham, MA) dispenser. The assay plates were incubated at 37 C and 5% CO2 for 5hr, and then 23nL of compounds dissolved in DMSO and positive control were transferred using a Pintool station (Wako, San Diego, CA). The assay plates were incubated at 37C and 5% CO2 for 24hr. For cytotoxicity read, after 23hr incubation at 37C, 1uL CellTiter-Fluor reagent (Promega Corporation, Madison, WI) was added to each well of the assay plates using Flying Reagent Dispenser (FRD, Aurora Discovery, San Diego, CA). After 1hr incubation at 37C and 5% CO2, the fluorescence signal was quantified using a ViewLux plate reader (PerkinElmer, Shelton, CT).
Potency is read from the fitted curve at half-maximal effect.

| SMILES | Potency |
| --- | --- |
| Cc1ccc(/C=N/n2c(-c3ccccc3)csc2=S)cc1 | inactive |
| CC(=O)[C@H]1CC[C@H]2[C@@H]3C[C@H](C)C4=CC(=O)CC[C@]4(C)[C@H]3[C@@H](O)C[C@]12C | inactive |
| CC1=C(C=O)C(C)(C)CCC1 | inactive |
| Cc1cc2nc3ccc(=[N+](C)C)cc-3sc2cc1N | 13.3 µM (active) |
| COc1ccc([C@@H]2Sc3ccccc3NC(=O)[C@@H]2O)cc1 | inactive |
| Brc1cc(-c2ccc(Br)c(Br)c2Br)cc(Br)c1Br | inactive |
| O=C(O)Cc1ccc(-c2ccccc2)cc1 | inactive |
| CCCCC(=O)O[C@]1(C(=O)CO)[C@@H](C)C[C@H]2[C@@H]3CCC4=CC(=O)C=C[C@]4(C)[C@@]3(F)[C@@H](O)C[C@@]21C | inactive |
| CCCOCCOCCO | inactive |
| O=C(N/N=C/c1ccc([N+](=O)[O-])o1)c1ccc(O)cc1 | 10.6 µM (active) |
| Nc1nccs1 | inactive |
| CCCCCCCCCOC(C)=O | inactive |
| CCOCCn1c(C2CCN(CCc3ccc(C(C)(C)C(=O)O)cc3)CC2)nc2ccccc21 | inactive |
| CCCCC(=O)O[C@]1(C(=O)CO)CC[C@H]2[C@@H]3CCC4=CC(=O)CC[C@]4(C)[C@H]3[C@@H](O)C[C@@]21C | inactive |
| CC(=O)Oc1ccc2c(c1)CC[C@@H]1[C@@H]2CC[C@]2(C)[C@@H](O)CC[C@@H]12 | inactive |
| Nc1nc(Cl)nc2c1ncn2[C@@H]1O[C@H](CO)[C@@H](O)[C@@H]1F | inactive |
| ON(Cc1ccccc1)Cc1ccccc1 | inactive |
| CC(COc1ccc(C(C)(C)C)cc1)OS(=O)OCCCl (stereo not given) | 12.3 µM (active) |
| CO[C@H]1C=CO[C@@]2(C)Oc3c(C)c(O)c4c(O)c(c5c(c4c3C2=O)=NC2(CCN(CC(C)C)CC2)N=5)NC(=O)/C(C)=C\C=C/[C@H](C)[C@H](O)[C@@H](C)[C@@H](O)[C@@H](C)[C@H](OC(C)=O)[C@@H]1C | 30 µM (active) |
| CCCC1C(CC)=CC(CC)=CN1c1ccccc1 (stereo not given) | inactive |

| SMILES | Potency |
| --- | --- |
| CCCCCCCCCCCC[N+](C)(C)CCCS(=O)(=O)[O-] | inactive |
| C[N+]1(C)CCC(=C(c2ccccc2)c2ccccc2)CC1 | inactive |
| CCC(C)(C)C1CCC(O)CC1 (stereo not given) | inactive |
| O=S(=O)(c1ccccc1)c1ccc(Cl)cc1 | inactive |
| CC(C)CCCC(=O)O | inactive |
| Cc1nc2ccccc2s1 | inactive |
| C=CC(=O)NCOCC(C)C | inactive |
| C[C@@H]1C[C@H]2[C@@H]3CCC4=CC(=O)C=C[C@]4(C)[C@@]3(F)[C@@H](O)C[C@]2(C)[C@@]1(O)C(=O)CO | inactive |
| Nc1ccc(S(=O)(=O)O)cc1 | inactive |
| Nc1ccc(Cl)cc1[N+](=O)[O-] | inactive |
| CC(C)c1nnc2ccc(-c3ocnc3-c3cc(F)ccc3F)cn12 | inactive |
| COC(=O)[C@@H]1CC2=CC(=O)CC[C@]2(C)[C@@]23O[C@@H]2C[C@@]2(C)[C@@H](CC[C@@]24CCC(=O)O4)[C@H]13 | inactive |
| CCOC(=O)CC(=O)C(=O)OCC | inactive |
| CCOC(=O)c1ccccc1C | inactive |
| COCc1c(C(C)C)nc(C(C)C)c(/C=C/[C@@H](O)C[C@@H](O)CC(=O)O)c1-c1ccc(F)cc1 | inactive |
| CO/N=C1\CN(c2nc3c(cc2F)c(=O)c(C(=O)O)cn3C2CC2)CC1CN (stereo not given) | inactive |
| CC(C)C(=O)O | inactive |
| C=C(C)C(=O)OCCOC(=O)CC(C)=O | inactive |
| CNC(=S)NC | inactive |
| O=C(N[C@@H](c1ccccc1)[C@@H]1CCCCN1)c1cccc(C(F)(F)F)c1Cl | 54.5 µM (active) |
